Assay results taken from PubChem BioAssay (NCI).
About 83,000 compounds went through this panel and 20% of them were active in at least one assay; those are over-represented in the sample as a whole.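 The endpoint reported here, percent growth, reads 100 for growth as untreated, 0 for no net growth and -100 for all cells dead.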 Values without a mark were called inactive. Activity calls are given as the source filed them. The calls were made as follows: active = growth percent below 10; inactive = the rest.

What was measured:
Test in all cases: NCI-60 one-dose screen, 48 h (100 = growth as untreated, 0 = no growth, -100 = all killed)
Conditions in all cases: 10 µM
DU-145 prostate = tested on: DU-145 prostate
K-562 leukemia = tested on: K-562 leukemia
MDA-MB-231 breast = tested on: MDA-MB-231 breast
RXF 393 renal = tested on: RXF 393 renal
SF-268 CNS = tested on: SF-268 CNS
SF-295 CNS = tested on: SF-295 CNS
SF-539 CNS = tested on: SF-539 CNS
UACC-257 melanoma = tested on: UACC-257 melanoma
M14 melanoma = tested on: M14 melanoma
HCT-15 colon = tested on: HCT-15 colon
HT29 colon = tested on: HT29 colon
SNB-75 CNS = tested on: SNB-75 CNS
SNB-19 CNS = tested on: SNB-19 CNS
U251 CNS = tested on: U251 CNS
PC-3 prostate = tested on: PC-3 prostate
UACC-62 melanoma = tested on: UACC-62 melanoma
LOX IMVI melanoma = tested on: LOX IMVI melanoma
SK-MEL-28 melanoma = tested on: SK-MEL-28 melanoma
SK-MEL-5 melanoma = tested on: SK-MEL-5 melanoma

Compound | growth (DU-145 prostate) | growth (K-562 leukemia) | growth (MDA-MB-231 breast) | growth (RXF 393 renal) | growth (SF-268 CNS) | growth (SF-295 CNS) | growth (SF-539 CNS) | growth (UACC-257 melanoma) | growth (M14 melanoma) | growth (HCT-15 colon) | growth (HT29 colon) | growth (SNB-75 CNS) | growth (SNB-19 CNS) | growth (U251 CNS) | growth (PC-3 prostate) | growth (UACC-62 melanoma) | growth (LOX IMVI melanoma) | growth (SK-MEL-28 melanoma) | growth (SK-MEL-5 melanoma)
NC(=O)C12C(=O)NC(=O)C1(C(=O)O)C21CCCC1 (stereo not drawn) | 133% | 108% | 98.9% | 122% | 114% | 110% | 113% | 103% | 105% | 107% | 110% | 84.2% | 99.3% | 102% | 99% | 101% | 102% | 109% | 
N#C/C(=C\N1C(=O)/C(=C/c2cccc([N+](=O)[O-])c2)SC1=S)c1nc2ccccc2s1 | 99.6% | 77.1% | 79.7% | 105% | 85.3% | 86.9% | 80.3% | 68.3% | 81% | 95% | 90.6% | 82.5% | 88.8% | 69% | 83.5% | 63.3% | 79.8% | 92.4% | 64.6%
CC(=O)Nc1nc(C)c(C(=O)NNC=O)s1 | 108% | 54.8% | 106% | 109% | 94.8% | 112% | 102% | 106% | 120% | 99.5% | 99.8% | 94.8% | 117% | 109% | 91.6% | 97.1% | 104% | 104% | 104%
COc1cc(NS(C)(=O)=O)ccc1Nc1c2ccc(Cl)cc2nc2c(OC)cccc12 | -43.6% (active) | 13.4% | 62.6% | -11.3% (active) | 9.76% (active) | 14.5% | -53.8% (active) | 34.2% | 14.1% | -15.4% (active) | -37.3% (active) | -13.4% (active) | 32.8% | 5.31% (active) | 31.9% | -8.98% (active) | -58.7% (active) | 52.4% | 0.832% (active)
O=C(O)c1cc(C(F)(F)F)cc(C(F)(F)F)c1 | 116% | 95.2% | 104% | 105% | 106% | 102% | 105% | 101% | 91.1% | 104% | 100% | 97.6% | 118% | 103% | 97.7% | 108% |  | 103% | 109%
CCOc1nc(-c2ccccc2)cc2c(O)c(C(=O)NC(C)C)[nH]c(=O)c12 | 107% | 95% | 106% | 78.1% | 105% | 89.9% | 99.3% | 84.8% | 101% | 99.7% | 125% | 103% | 96.9% | 99.8% | 46.4% | 105% | 97.6% | 89.7% | 99.5%
CCCCOCC(=O)NC(NP(=O)(N(C)C)N(C)C)C(Cl)(Cl)Cl (stereo not drawn) | 139% | 84.2% | 121% | 130% | 122% | 70% | 114% | 108% | 94.3% | 140% | 122% | 106% | 107% | 120% | 113% |  | 110% | 125% | 118%
CC1(C)CCc2cc(-c3ccn(S(=O)(=O)c4ccc(Cl)cc4)n3)ccc2O1 | 88.3% | 52.4% | 76.4% | 89% | 90.7% | 78.7% | 101% | 64.9% | 80.1% | 91.3% | 70.9% | 92.3% | 100% | 74.2% | 56.8% | 75% | 72.2% | 94.7% | 47.2%
COc1ccc(-c2nc(SCC(=O)c3ccc(Br)cc3)[nH]c(=O)c2C#N)cc1 | 103% | 96.1% | 105% | 106% | 96.2% | 100% | 111% | 111% | 98.5% | 112% | 101% | 103% | 109% | 109% | 95.1% | 104% | 102% | 115% | 110%
CC1(C)CC(=O)c2c(nc3ccc(Cl)cc3c2-c2ccccc2)C1 | 106% | 55.7% | 85% | 3.11% (active) | 90.9% | 76% | 97.9% | 106% | 99.9% | 81.3% | 98.6% | 95.7% | 90% | 102% | 48.7% | 75.3% |  | 174% | 73%
O=C(O)c1ccccc1C(=O)c1cccc2c(F)cccc12 | 112% | 108% | 99.2% | 114% | 111% | 122% | 104% | 98.4% | 103% | 104% | 115% | 86.2% | 98.3% | 98.7% | 92.5% | 97.7% | 92.8% | 111% | 108%
COc1cc([C@@H]2c3cc4c(cc3[C@H](SC(=N)N)[C@H]3COC(=O)[C@H]23)OCO4)cc(OC)c1OC | 6.78% (active) | 13.8% | -5.46% (active) | 27.1% | 30.3% | -20.4% (active) | -22.5% (active) | 57.1% | 16.9% | 11.8% |  | 30.1% | 37.4% | 23.2% | 19.5% | 62.2% | 16.5% | 63.7% | -29.6% (active)
C#CCNCCCN1C(=O)c2ccc3c4c(ccc(c24)C1=O)C(=O)N(CCCNCC#C)C3=O | -98.8% (active) | -4.82% (active) | 0.356% (active) | -91.4% (active) | -26.4% (active) | -82.9% (active) | -97% (active) | -87.8% (active) | -91% (active) | -82.3% (active) | -8.76% (active) |  | -88.6% (active) |  | -28% (active) | -75.8% (active) | -94.4% (active) | -81.8% (active) | -98.7% (active)
O=C(NNc1nc(N2CCCC2)nc(N2CCCC2)n1)c1ccccc1 | 107% |  | 100% | 116% | 106% | 128% | 113% | 96.6% | 132% | 108% | 102% | 88.7% | 99.6% | 98.5% |  |  | 110% | 106% | 110%
CCN(CC)CC(O)CNc1ccnc2cc(Cl)c(Cl)cc12 (stereo not drawn) | 92.6% | 77.7% | 60% | 81.5% | 83.2% | 97.9% | 95.5% | 101% | 106% | 69.5% | 77.6% | 92.9% | 110% |  | 80% |  | 73.9% | 97.6% | 
COc1ccc(C2=Cc3ccc(OC(C)=O)cc3OC2)cc1 | 90.2% | 72.3% | 52.5% | 94.7% | 87.9% | 104% | 85.7% | 99.7% | 122% | 82.4% | 97.2% |  | 98.8% | 89.3% | 90.5% | 85.4% | 82.7% | 112% | 90.6%
COc1ccc(NC(=O)CCn2cnc3c(cc(-c4ccccc4)n3-c3ccccc3)c2=O)cc1 | 97.1% | 90.6% |  | 64.4% | 24.5% | 81.5% | 47.3% | 13% | 91.1% | 98.6% | 102% | -10.5% (active) | 57.2% | 77.4% | 86.6% | 92.4% | 66.4% | 101% | 91%
